# PNC inhibitor – High Content Assay for Compounds that inhibit the Assembly of the Perinucleolar Compartment. PC3M PTB-GFP, PNC prevalence imaging, 16 h; hits give low values. activity change (PNC), negative = inhibition, % at 10 µM. hit rate 3.1% among 140,000. AID 2417, 2010;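 active means readout at or below -70, meaning at least 70% loss of cells showing the perinucleolar compartment, a nuclear body marking cancer cells; inconclusive means readout between -30 and a set limit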;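 further: plate controls were DMSO wells for no effect and camptothecin positive control wells for full effect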
#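 PC3M cells stably expressing PTB-GFP, 750–1000 cells/well, treated 16 h at 37 °C with compound (23 nl of library stock), in duplicate. After paraformaldehyde fixation and Hoechst stain, imaged at 20x; PNC prevalence scored by image analysis.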
# ALDH1A1 block – qHTS Assay for Inhibitors of Aldehyde Dehydrogenase 1 (ALDH1A1); Aldehyde dehydrogenase 1A1 (Homo sapiens), P00352; Purified ALDH1A1, NADH fluorescence, propionaldehyde substrate; Potency, µM (series often up to 75.3 µM), for the others: top-dose activity, negative = inhibition, actives largely listed as inhibitors; hit rate 7.3% among 220,000; AID 1030, 2008;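 further: potency means the concentration at half of the fitted maximal effect; plate controls were no enzyme wells and a reference inhibitor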
# Target sequence (P00352 whole entry, looked up): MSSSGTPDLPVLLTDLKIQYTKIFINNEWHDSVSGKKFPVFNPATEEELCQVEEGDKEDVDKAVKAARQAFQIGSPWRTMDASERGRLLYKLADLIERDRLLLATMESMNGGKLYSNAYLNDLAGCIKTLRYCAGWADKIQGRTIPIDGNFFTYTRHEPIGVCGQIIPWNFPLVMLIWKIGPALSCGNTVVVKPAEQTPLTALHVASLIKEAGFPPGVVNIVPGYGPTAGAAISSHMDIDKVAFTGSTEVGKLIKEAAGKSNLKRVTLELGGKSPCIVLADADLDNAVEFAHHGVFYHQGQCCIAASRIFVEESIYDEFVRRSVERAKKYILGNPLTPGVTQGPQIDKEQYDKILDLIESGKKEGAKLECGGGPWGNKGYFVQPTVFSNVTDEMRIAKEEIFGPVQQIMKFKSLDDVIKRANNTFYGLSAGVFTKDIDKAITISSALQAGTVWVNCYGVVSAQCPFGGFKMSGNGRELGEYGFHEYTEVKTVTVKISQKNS
# HPGD inh – qHTS Assay for Inhibitors of HPGD (15-Hydroxyprostaglandin Dehydrogenase) | 15-hydroxyprostaglandin dehydrogenase [NAD(+)] (Homo sapiens), P15428 | purified HPGD, NADH fluorescence kinetic, PGE2 substrate | Potency, µM, without a hit: at the top dose activity change, negative = inhibition, actives largely listed as inhibitors | hit rate 4.3% among 150,000 | AID 894, 2007; further: potency means the concentration at half of the fitted maximal effect
#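 20 nM HPGD preincubated 15 min at room temperature with compound in 50 mM Tris-HCl pH 8, 0.01% Tween 20. Started with 1 mM NAD+ and 30 uM prostaglandin E2; NADH fluorescence (360/450 nm) read 5 times over 30-s intervals, last minus first.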
# Numbers without * were called inactive; ? = inconclusive; · = no result given; [ ] = dose if it differs, or a comment. An excerpt weighted towards active compounds, which were near 11% of everything screened. Unless noted, the call rests on the fitted dose curve; in most records, active means well fitted inhibition curve with a large enough effect (not every such curve was filed as active); inconclusive means small, poorly fitted or top-dose-only effect, or another doubt; inactive means no such curve, though single readings can be large or run the other way. Unless noted, on the % scale 0 is the no-effect control and ±100 the full control effect.
SMILES,PNC inhibitor,ALDH1A1 block,HPGD inh
O=C(N/N=C\c1ccc(-c2ccc([N+](=O)[O-])cc2)o1)C1COc2ccccc2O1 (stereo unspecified),?,0%,20µM*
CCOC(=O)c1c(NC(=O)CSc2nncs2)sc(C)c1C,-1,-8%,0%
COC(=O)c1ccc(CN2C(=O)c3ccccc3S2(=O)=O)cc1,21,-9%,-9%
CNc1oc(Cc2ccccc2)nc1S(=O)(=O)c1ccccc1,-13,25µM*,-3%
CCOC(=O)c1ccc(NS(=O)(=O)c2ccc(Cl)nc2)cc1,·,-8%,·
COc1ccc(N2CCN(C(=O)CCCOc3cc(=O)n(C)c4ccccc34)CC2)cc1,-27,1%,-2%
CCOc1cc(OCC)cc(C(=O)Nc2cccc(C(C)=O)c2)c1,-2,-9%,-9%
CCOC(=O)c1cc(-c2csc(-c3cccc(Cl)c3)n2)on1,·,-1%,·
Cc1cc(C)cc(NC(=O)COc2ccc(C(=S)N3CCOCC3)cc2)c1,·,9%,·
C/C=C/C(=O)N(CC)c1ccccc1C,·,-1%,-6%
O=C(O)CCC/C=C\CC1C2CCC(O2)C1CNNC(=O)Nc1ccccc1 (stereo unspecified),·,-5%,-9%
CCc1cccc(NC(=O)C(NC(=O)C2CCCCC2)C(C)C)c1 (stereo unspecified),·,10%,·
COc1ccc(CCN(Cc2cccs2)S(=O)(=O)c2ccc(S(=O)(=O)N(C)C3CCCCC3)cc2)cc1OC,2,?,-16%
O=C1CC(C(=O)Nc2ccccc2)S/C(=N\NC(=O)c2ccccc2Cl)N1 (stereo unspecified),·,2%,·
O=C(CCn1c(=O)c2ccccc2n(CC(=O)NC2CCCC2)c1=O)NCCc1ccc(Cl)cc1,?,5%,-15%
CCn1c(=O)cc(OCC(=O)N2CCCC2)c2ccccc21,10,-13%,-12%
Cc1cccc(NC(=O)NCCc2ccc(Cl)cc2)c1,·,35µM*,·
CCCOc1ccc2oc(=O)c3c(c2c1)CCCN3C(=O)CN1CCN(C(=O)c2ccco2)CC1,15,?,-10%
COc1cc(S(=O)(=O)N2CCN(Cc3ccc4c(c3)OCO4)CC2)c(C)cc1C,-119*,3%,-11%
COc1cc(/C=C2\SC(c3ccc(C)cc3)=NC2=O)cc(OC)c1OC,12,?,?
CC1(C)Cc2nc3sc4c(OCc5ccccc5)ncnc4c3cc2CO1,93,?,-10%
Cc1ccc(S(=O)(=O)Nc2cc(-c3nn(C)c(=O)c4ccccc34)ccc2N2CCOCC2)cc1,?,22µM*,?
Cc1cc(-c2ccccc2)nc(Oc2ccc(C(C)(C)C)cc2)c1S(C)(=O)=O,2,-12%,-11%
O=C(O)CNC(=S)N(Cc1ccccc1Cl)C1CCCCC1,·,-5%,·
Cc1nc2sc3c(c2c(=O)[nH]1)CCCC3,·,1%[13.5 µM],-9%
SMILES,PNC inhibitor,ALDH1A1 block,HPGD inh
N#C/C(=C\c1cccs1)C(=O)c1ccccc1Cl,·,22µM*,·
COc1cccc(-c2oc3ccccc3c(=O)c2O)c1,·,-11%,?
Cc1cc(C)n(NC(=S)NC2CCCC2)c(=O)c1C#N,·,18%,·
Cc1onc(-c2ccccc2Cl)c1C(=O)NC(=S)Nc1ccccc1F,·,3.2µM*,·
CC(=NCCN1CCN(C(=S)Nc2ccccc2)CC1)C1=C(O)CC(C)(C)CC1=O,-16,?,-1%
Cc1cccc(N2CCN(C(=O)c3cccc(N4C(=O)C5CC=CC(C)C5C4=O)c3)CC2)c1C (stereo unspecified),-21,-4%,-12%
O=C(NCCN1CCOCC1)c1ccc(F)cc1,15,1%,-9%
O=[N+]([O-])c1ccc2nc(-c3ccc(OC(F)F)cc3)cn2c1,·,5%,·
CCOC(=O)C1(CC/C(C)=N\NC(N)=O)CC(C)(C)OC1=O (stereo unspecified),4,8%,2%
CCOC(=O)c1[nH]cnc1C(=O)Nc1ccccn1,28,0.25µM*,·
Cc1ccc(C)c(NC(=S)NNC(=O)c2cc3c(s2)CCC(C)C3)c1 (stereo unspecified),-5,22µM*,·
Cc1ccc2nc(NCc3ccccc3)[nH]c2c1,-103*,6%,-1%
O=C(CN1C(=O)CSc2ccccc21)N1CCc2ccccc21,-90*,-9%,-5%
CC(=O)Cn1ncc(N2CCCCC2)c(Cl)c1=O,·,-5%,·
COc1ccc(-c2nc(C#N)c(NCCc3ccccc3)o2)cc1,-100*,?,?
CCSc1nnc2n(-c3ccc(OC)cc3)c(=O)c3c4c(sc3n12)CCCC4,0,-7%,-14%
Cc1ccc(S(=O)(=O)/N=C2/NC(=O)/C(=C/c3ccncc3)S2)cc1,47,?,14µM*
